According to PubChem BioAssay (EPA / NIEHS):
Results filed as inconclusive are left out. Activity calls are given as the source filed them. Rule for the calls, unless noted: active = hit-call score of the fitted dose curve at least 0.9, where 1 is the maximum; inconclusive = response in the unintended direction; inactive = score below 0.9.

Experiments:
[1] = Tanguay_ZF_120hpf_MORT_legacy: (Legacy) Oregon State University Tanguay Lab 120 Hour Post-fertilization zebrafish Assay for Mortality (AID 2283633)
How it was run: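 Brightfield scoring of embryo death (binary) at 24 and 120 hpf; static exposure 6–120 hpf, 28C, sealed and foil-covered. Pronase-dechorionated 5D wild-type larvae, single embryo per well. DMSO 0.64% v/v; trimethyltin chloride 5uM positive control.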

[2] = Tanguay_ZF_120hpf_YSE_legacy: (Legacy) Oregon State University Tanguay Lab 120 Hour Post-fertilization zebrafish Assay for Yolk Sac Edema (AID 2283634);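 for AC50: actives raise the incidence of yolk sac edema above the DMSO baseline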
How it was run: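 Binary brightfield scoring of yolk sac edema at 120 hpf; DMSO baseline, gain-of-signal fitting. Dechorionated 5D larvae, one per well, static exposure 6–120 hpf, 28C, 0.64% DMSO. Dead embryos not scored.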

[3] = Tanguay_ZF_120hpf_AXIS_legacy: (Legacy) Oregon State University Tanguay Lab 120 Hour Post-fertilization zebrafish Assay for Body Axis Malformation (AID 2283635);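 for AC50: potency for an increased fraction of larvae scored with body axis malformation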
How it was run: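 Embryos: 5D wild-type, pronase-dechorionated 4 hpf; static exposure 6–120 hpf, 28C, sealed, dark, 1 embryo/well, 0.64% DMSO. 120 hpf axis malformation scored present/absent; dead embryos excluded. Analysed as gain of signal vs DMSO.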

[4] = Tanguay_ZF_120hpf_EYE_legacy: (Legacy) Oregon State University Tanguay Lab 120 Hour Post-fertilization zebrafish Assay for Eye Malformation (AID 2283636)
How it was run: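 Dechorionated wild-type Tropical 5D zebrafish embryos were exposed statically from 6 hpf, one per well, to 120 hpf at 28C in sealed, foil-covered plates with 0.64% DMSO. Eye malformation was scored present/absent by brightfield microscopy against DMSO controls.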

[5] = Tanguay_ZF_120hpf_SNOU_legacy: (Legacy) Oregon State University Tanguay Lab 120 Hour Post-fertilization zebrafish Assay for Snout Malformation (AID 2283637)
How it was run: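 Tropical 5D wild-type zebrafish embryos, dechorionated with pronase at 4 hpf, were exposed singly from 6 hpf to 120 hpf statically at 28C in 0.64% DMSO. Snout malformation was scored present/absent by brightfield microscopy, fitted against DMSO.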

[6] = Tanguay_ZF_120hpf_JAW_legacy: (Legacy) Oregon State University Tanguay Lab 120 Hour Post-fertilization zebrafish Assay for Jaw Malformation (AID 2283638);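 for AC50: active means more embryos with jaw malformation than DMSO controls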
How it was run: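 Binary jaw-malformation calls at 120 hpf by brightfield imaging; DMSO (0.64% v/v) = baseline. Embryos: 5D wild-type, pronase-dechorionated, one per well from 6 hpf, static exposure, 28C, sealed, dark.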

[7] = Tanguay_ZF_120hpf_OTIC_legacy: (Legacy) Oregon State University Tanguay Lab 120 Hour Post-fertilization zebrafish Assay for Otic Vesicle Malformation (AID 2283639)
How it was run: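 Embryos from 5D wild-type adults exposed in plates; DMSO 0.64% v/v final. Sealed, light-protected, 28C, static to 120 hpf. Otic vesicle malformation recorded as binary endpoint; gain-of-signal fitted vs DMSO.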

[8] = Tanguay_ZF_120hpf_BRAI_legacy: (Legacy) Oregon State University Tanguay Lab 120 Hour Post-fertilization zebrafish Assay for Brain Malformation (AID 2283641)
How it was run: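 Read-out: binary brain morphology call at 120 hpf (brightfield), fitted in gain-of-signal direction vs DMSO. Wild-type Tropical 5D embryos, static exposure, 28C, 0.64% DMSO final; 5uM trimethyltin chloride as positive control.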

[9] = Tanguay_ZF_120hpf_SOMI_legacy: (Legacy) Oregon State University Tanguay Lab 120 Hour Post-fertilization zebrafish Assay for Somite Malformation (AID 2283647)
How it was run: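 Binary brightfield scoring of somite defects at 120 hpf in 5D wild-type larvae; one dechorionated embryo per well, static exposure from 6 hpf, 28C, sealed and dark. Final DMSO 0.64%; trimethyltin chloride 5uM positive control.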

[10] = Tanguay_ZF_120hpf_CFIN_legacy: (Legacy) Oregon State University Tanguay Lab 120 Hour Post-fertilization zebrafish Assay for Caudal Fin Malformation (AID 2283649)
How it was run: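 Dechorionated 5D wild-type zebrafish, static exposure 6–120 hpf, 28C, sealed and dark, 0.64% v/v DMSO final. Binary fin-malformation call at 120 hpf, brightfield; gain of signal vs DMSO baseline.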

[11] = Tanguay_ZF_120hpf_PIG_legacy: (Legacy) Oregon State University Tanguay Lab 120 Hour Post-fertilization zebrafish Assay for Pigmentation Malformation (AID 2283650)
How it was run: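 Tropical 5D wild-type zebrafish embryos, dechorionated with pronase at 4 hpf, were exposed singly from 6 hpf to 120 hpf statically at 28C in sealed, dark plates with 0.64% DMSO; pigmentation scored present/absent by brightfield microscopy, fitted against DMSO.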

[12] = Tanguay_ZF_120hpf_CIRC_legacy: (Legacy) Oregon State University Tanguay Lab 120 Hour Post-fertilization zebrafish Assay for Circulatory Malformation (AID 2283651)
How it was run: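 Read-out: presence or absence of circulatory malformation at 120 hpf, scored by brightfield microscopy, fitted in the gain-of-signal direction against DMSO baseline. Wild-type 5D larvae were exposed from 6 hpf after enzymatic chorion removal.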

[13] = read-out: kallikrein-3 (KLK3), KLK3 (gene 354); assay: LTEA_HepaRG_KLK3: Life Technologies and Expression Analysis (LTEA) Assay for kallikrein-3 (KLK3) using HepaRG (AID 2283652; active = hit-call score of the fitted dose curve at least 0.9, where 1 is the maximum; inactive = score below 0.9); conditions: mRNA level, 48 h; actives raise or lower the signal
How it was run: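 Differentiated human HepaRG cells in serum-free induction medium exposed 48 h in duplicate, eight-point half-log series from 100 uM in 0.5% DMSO. KLK3 mRNA by qRT-PCR, normalised to ACTB, GAPDH, POLR2A; bidirectional fit versus DMSO.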

[14] = read-out: solute carrier (SLC22A6), SLC22A6 (gene 9356); assay: LTEA_HepaRG_SLC22A6: Life Technologies and Expression Analysis (LTEA) Assay for solute carrier (SLC22A6) using HepaRG (AID 2283653; active = hit-call score of the fitted dose curve at least 0.9, where 1 is the maximum; inactive = score below 0.9); conditions: mRNA level, 48 h; actives raise or lower the signal
How it was run: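 HepaRG, human liver line; 48 h chemical exposure; 8-pt half-log series from 100 uM in 0.5% DMSO, duplicate wells. Readout: TaqMan qRT-PCR of SLC22A6 mRNA, housekeeping-normalised; bidirectional curve fit vs DMSO baseline.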

[15] = Tanguay_ZF_120hpf_SWIM_legacy: (Legacy) Oregon State University Tanguay Lab 120 Hour Post-fertilization zebrafish Assay for Swim Bladder Malformation (AID 2283654);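 note: swim bladder malformation in each larva scored yes or no under brightfield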
How it was run: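 Dechorionated Tropical 5D wild-type embryos, placed singly from 6 hpf, were statically exposed at 28C to 120 hpf with 0.64% DMSO final; swim bladder malformation was scored present/absent by brightfield microscopy, gain of signal relative to DMSO controls.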

[16] = Tanguay_ZF_120hpf_TRUN_legacy: (Legacy) Oregon State University Tanguay Lab 120 Hour Post-fertilization zebrafish Assay for Truncated Body (AID 2283655)
How it was run: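 Whole-embryo zebrafish screen: dechorionated 5D embryos, static exposure 6–120 hpf, 28C, sealed foil-covered plates, 0.64% DMSO. Binary truncation call; gain of signal versus DMSO baseline.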

[17] = Tanguay_ZF_120hpf_NC_legacy: (Legacy) Oregon State University Tanguay Lab 120 Hour Post-fertilization zebrafish Assay for Notochord and Tail Malformation (AID 2283656)
How it was run: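 Dechorionated Tropical 5D wild-type zebrafish embryos, one per well from 6 hpf, statically exposed to 120 hpf at 28C in 0.64% DMSO final. Notochord distortion scored present/absent by brightfield; dead embryos excluded.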

[18] = read-out: solute carrier (SLC10A1), SLC10A1 (gene 6554); assay: LTEA_HepaRG_SLC10A1: Life Technologies and Expression Analysis (LTEA) Assay for solute carrier (SLC10A1) using HepaRG (AID 2283657; active = hit-call score of the fitted dose curve at least 0.9, where 1 is the maximum; inactive = score below 0.9); conditions: mRNA level, 48 h; actives raise or lower the signal
How it was run: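 Differentiated HepaRG cells were plated 48 h, then exposed in serum-free induction medium for 48 h to 8 concentrations (top 100 uM, half-log steps, 0.5% DMSO). SLC10A1 mRNA was quantified by qRT-PCR normalized to ACTB, GAPDH, POLR2A; bidirectional fit versus DMSO.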

[19] = Tanguay_ZF_120hpf_PE_legacy: (Legacy) Oregon State University Tanguay Lab 120 Hour Post-fertilization zebrafish Assay for Pericardial Edema (AID 2283640);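 for AC50: potency for increased incidence of pericardial edema versus DMSO baseline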
How it was run: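 Static waterborne exposure, 5D wild-type embryos, 28C, to 120 hpf; final DMSO 0.64% (vol/vol). Binary PE call at 120 hpf by brightfield; fitted upward vs DMSO baseline. 5uM trimethyltin chloride as positive control.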

[20] = Tanguay_ZF_120hpf_PFIN_legacy: (Legacy) Oregon State University Tanguay Lab 120 Hour Post-fertilization zebrafish Assay for Pectoral Fin Malformation (AID 2283648);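 note: each larva judged yes or no for fin defect by brightfield with dead larvae skipped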
How it was run: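 Tropical 5D wild-type embryos, dechorionated with pronase at 4 hpf, were placed singly in wells at 6 hpf and statically exposed until 120 hpf at 28C, sealed and dark, with 0.64% (vol/vol) final DMSO; pectoral fin malformation scored present/absent.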

Measured: AC50

CCCCCCCCCCC
inactive: [1] | [2] | [3] | [4] | [5] | [6] | [7] | [8] | [9] | [10] | [11] | [12] | [13] | [14] | [15] | [16] | [17] | [18]

COc1cc(C=O)ccc1O
active: [2] 43.3 µM | [3] 49.2 µM | [4] 60.5 µM | [5] 36.6 µM | [6] 35.3 µM | [7] 59.2 µM | [19] 37.6 µM | [8] 44.7 µM | [11] 45.9 µM | [16] 50 µM
inactive: [1] | [9] | [10] | [14] | [17] | [18]

CCCCCCCCCCO
inactive: [1] | [2] | [3] | [4] | [6] | [7] | [8] | [9] | [10] | [11] | [12] | [16] | [17]

CC1=C(/C=C/C(C)=C/C=C/C(C)=C/CO)C(C)(C)CCC1
inactive: [1] | [2] | [3] | [4] | [5] | [7] | [20] | [10] | [11] | [12] | [15] | [16] | [17]

CCc1c(C(=O)NN2CCCCC2)nn(-c2ccc(Cl)cc2Cl)c1-c1ccc(Br)cc1
inactive: [1] | [2] | [3] | [6] | [7] | [19] | [8] | [9] | [10] | [11] | [12] | [15] | [17]

CCNc1cccc(C)c1
inactive: [1] | [2] | [3] | [5] | [6] | [7] | [19] | [8] | [20] | [10] | [11] | [12] | [15] | [16]

Cc1c(C(=O)O)c(O)cc2c1C(=O)c1c(O)c([C@@H]3O[C@H](CO)[C@@H](O)[C@H](O)[C@H]3O)c(O)c(O)c1C2=O
inactive: [1] | [2] | [3] | [5] | [6] | [19] | [9] | [20] | [10] | [11] | [15] | [16] | [17]

CC(CO)OC(C)CO (configuration not stated) (tested in a mixture with another compound)
inactive: [1] | [2] | [3] | [5] | [7] | [19] | [20] | [10] | [11] | [15] | [16] | [17]

O=C(OCCCCCOC(=O)c1ccccc1)c1ccccc1
inactive: [1] | [2] | [3] | [4] | [5] | [6] | [7] | [8] | [9] | [20] | [10] | [11] | [12] | [15] | [16] | [17]

CCCCCCCC=O
inactive: [1] | [2] | [3] | [5] | [6] | [7] | [8] | [20] | [10] | [11] | [12] | [15] | [16] | [17]

O=[N+]([O-])C(CO)(CO)CO
inactive: [1] | [2] | [3] | [6] | [7] | [19] | [8] | [10] | [11] | [12] | [15] | [17]

CN[C@H]1CC[C@@H](c2ccc(Cl)c(Cl)c2)c2ccc(S(N)(=O)=O)cc21
inactive: [1] | [2] | [3] | [5] | [6] | [7] | [8] | [10] | [11] | [12] | [15] | [16] | [17]

O=c1c(O)c(-c2ccc(O)c(O)c2)oc2cc(O)cc(O)c12
inactive: [1] | [2] | [3] | [6] | [7] | [19] | [8] | [9] | [20] | [10] | [11] | [12] | [15] | [16] | [17]

Cc1ccc(C(C)C)c(O)c1
inactive: [1] | [2] | [3] | [4] | [7] | [19] | [10] | [11] | [12] | [16] | [17]

Cc1ccc(N(C)C)cc1
inactive: [1] | [2] | [3] | [4] | [5] | [6] | [11] | [12] | [15] | [16] | [17]

CCCCC(CC)COC(=O)CC(C(=O)OCC(CC)CCCC)S(=O)(=O)O (configuration not stated)
inactive: [1] | [2] | [3] | [4] | [5] | [6] | [7] | [8] | [9] | [10] | [11] | [12] | [15] | [16] | [17]

Cc1nc(-c2ccc3c(c2)CCN(CCC2CCC(NC(=O)/C=C/c4ccc(F)cc4)CC2)CC3)no1 (configuration not stated)
inactive: [1] | [2] | [3] | [6] | [7] | [19] | [8] | [10] | [11] | [12] | [15] | [16] | [17]
